21 molecules from PubChem BioAssay (NCATS) can be followed below.

The structures appear in SMILES notation. Values joined by “and” are separate entries in the source; they are usually repeats but may differ in a detail not shown here. Equal entries are not always repeated. Inconclusive results are not listed. Some compounds were tested as several samples or in several runs, with calls that do not always agree. A number with no mark means an inactive call. Active and inactive are the calls of the source. Calls follow the shape of the dose curve; as a rule, active = well fitted curve in the direction sought with a large enough effect; inconclusive = small, poorly fitted or top-dose-only effect, or another doubt; inactive = no such curve, though single readings can be large; an effect the other way counts as inactive or inconclusive.

One assay concerns Tov112D. In words: Primary qHTS to identify gynecologic anti-cancer compounds using libraries of approved drugs and bioactive compounds (AID 1345084). Also: nearly all actives have a fitted effect of over 55% in size. Conditions: Gynecologic cancer cell panel viability, ATPlite luminescence, 48 h; series mostly up to 57.5 µM. The method in brief: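 Cytotoxicity screen measuring ATP content by luciferase luminescence. Each compound is applied at five concentrations for 48 h at 37 C with 5% CO2.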

Assay [1] in a line: Drug repurposing screens with cells derived from glioblastoma tumor samples (AID 1345199). Also: nearly all actives have a fitted effect of over 40% in size. Also: potency is read from the fitted curve at half-maximal effect. The settings on record: GBM patient neurospheres viability, ATP luminescence, 48 h. The method in brief: (§1)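 Primary testing used CD133+ neurospheres from four GBM patients, seven concentrations, 48 h exposure and ATP-based viability; confirmation added three slower-growing patient lines.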

The next assay has as its system astro. The assay is described as above. Conditions: viability, ATP luminescence, 48 h; series mostly up to 45.9 µM. The method in brief:
as §1

The mark [2] stands for this setting: at 45.9 µM (top of the series), tumour line B.
[3] abbreviates: at 46.1 µM (top of the series), tumour line C.
[4] abbreviates: at 45.9 µM (top of the series), tumour line D.
The mark [5] stands for this setting: at 46 µM (top of the series), tumour line A.
Setting [6] is: at 21.2 µM (top of the series), tumour line B.
Setting [7] is: at 21.2 µM (top of the series), tumour line D.
Setting [8] is: at 21.3 µM (top of the series), tumour line A.
[9] abbreviates: at 20 µM (top of the series), tumour line C.
% is scaled to controls: 0 for no effect and ±100 for the full control effect.

As for `CN(Cc1ccc(C(C)(C)C)cc1)Cc1cccc2ccccc12`, the Potency entry in the assay on Tov112D and with astro was “inactive” throughout. Also, the activity, negative = cell killing in assay [1] (setting [2]) was -23.3%; in assay [1] (setting [3]) it was -13.6% and -21.7%. Besides, the Potency in assay [1] (tumour line A) is 22.4 µM (active); in assay [1] (tumour line B), 12.6 µM (active); in assay [1] (tumour line D), 22.4 µM (active).

For the molecule `Cc1ncc(CO)c(C=O)c1O`, in the assay with Tov112D, the Potency entry was “inactive”. Moreover, the activity, negative = cell killing is 6.81% in assay [1] (setting [2]), -6.02% in assay [1] (setting [4]), -26.4% in assay [1] (setting [5]) and 7.46% in assay [1] (setting [3]).

Turning to `COc1ccc2c(c1)c1c3n2CCN(C)C3=NCC1`, the Potency entry in the assay with Tov112D is “inactive”. Also, the results for the activity, negative = cell killing in assay [1] (setting [2]), in assay [1] (setting [4]) and in assay [1] (setting [3]) were -1.83%, -7.29% and -23.1%, respectively. For the same molecule, the Potency in assay [1] (tumour line A) was 12.6 µM (active).

As to `COc1ccc(-c2cc(C(F)F)nn2-c2ccc(S(N)(=O)=O)cc2)cc1F`, the Potency entry with Tov112D and in the assay with astro was “inactive” throughout. In addition, the activity, negative = cell killing in assay [1] (setting [2]) is -10.4%; in assay [1] (setting [4]), -9.89%; in assay [1] (setting [5]), -29.7%; in assay [1] (setting [3]), 2.98%.

Consider `Nc1ccc(C(=O)NCC(=O)O)cc1`, for which the Potency result in the assay on Tov112D was “inactive”. Besides, the activity, negative = cell killing in assay [1] (setting [6]) was -7.61%; in assay [1] (setting [7]) it was -13.9%; in assay [1] (setting [8]), -13.3%.

Take `CCN(CC)CCNC(=O)c1cc(Br)c(N)cc1OC`: in the assay with Tov112D, the Potency entry was “inactive”. Besides, the activity, negative = cell killing in assay [1] (setting [2]) is -11.2%; in assay [1] (setting [4]), -11.8%; in assay [1] (setting [3]), -28.9%. In addition, the Potency in assay [1] (tumour line A) is 7.94 µM (active).

In the case of `CCc1nn(CCCN2CCN(c3cccc(Cl)c3)CC2)c(=O)n1CCOc1ccccc1`, the Potency entry in the assay on Tov112D is “inactive”. Besides, the activity, negative = cell killing is -29% in assay [1] (setting [2]) and -17.6% in assay [1] (setting [3]). The Potency in assay [1] (tumour line A) was 7.94 µM (active) and 10 µM (active); in assay [1] (tumour line D), 15.8 µM (active) and 11.2 µM (active).

As for `NS(=O)(=O)Cc1noc2ccccc12`, in the assay with Tov112D, the Potency entry is “inactive”. For the same molecule, the activity, negative = cell killing in assay [1] (setting [2]) was -12.5%; in assay [1] (setting [4]), -13.1%; in assay [1] (setting [3]), 1.44%.

For the molecule `O=C(Nc1cccc(C2=NCCN2)c1)Nc1cccc(C2=NCCN2)c1`, the Potency result in the assay with Tov112D and in the assay with astro was “inactive” each time. Also, the activity, negative = cell killing in assay [1] (setting [2]) was 7.96%; in assay [1] (setting [4]) it was -22.5%; in assay [1] (setting [5]) it was 2.01%; in assay [1] (setting [3]), -6.35%.

Consider `NC(=O)n1c(O)c(C(=O)c2cccs2)c2cc(Cl)ccc21`, for which the Potency result with Tov112D is “inactive”. Also, the results for the activity, negative = cell killing in assay [1] (setting [2]) and in assay [1] (setting [4]) were -6.38% and -26.9%, respectively. For the same molecule, the Potency in assay [1] (tumour line A) was 22.4 µM (active); in assay [1] (tumour line C) it was 18.4 µM (active).

`CCOc1cc(OCC)c(C(=O)CCC(=O)O)cc1OCC`: the Potency entry in the assay on Tov112D and in the assay on astro was “inactive” in each case. The activity, negative = cell killing in assay [1] (setting [2]) is -2.96%; in assay [1] (setting [4]) it was -2.05%; in assay [1] (setting [5]), -23.5%; in assay [1] (setting [3]), -10.2%.

On to `N#C/C(=C1\SCC(c2ccccc2Cl)S1)n1ccnc1` (configuration not stated), for which, in the assay on Tov112D, the Potency result was “inactive”. In addition, the activity, negative = cell killing in assay [1] (setting [2]) is -11.6%; in assay [1] (setting [4]) it was -27.3%; in assay [1] (setting [3]) it was 0.133%. The Potency in assay [1] (tumour line A) is 10 µM (active).

On to `N#CCC(=O)NN`, for which the Potency entry in the assay with Tov112D was “inactive”. The activity, negative = cell killing in assay [1] (setting [2]) is -9.6%; in assay [1] (setting [4]), -5.43%; in assay [1] (setting [5]) it was -40.8%; in assay [1] (setting [3]), -7.01%.

In the case of `CCN[C@@H]1C[C@H](N)[C@@H](OC2OC(CN)=CCC2N)[C@H](O)[C@H]1O[C@H]1OC[C@](C)(O)[C@H](NC)[C@H]1O` (some centres not stated), the activity change, negative = cytotoxicity in the assay with Tov112D is -3.87% [at 0.462 µM]. In addition, the activity, negative = cell killing in assay [1] (setting [2]) is -4.35%; in assay [1] (setting [4]) it was 14.1%; in assay [1] (setting [5]), -22.3%; in assay [1] (setting [3]) it was -13.2%. Also, the Potency result with astro was “inactive”.

For the molecule `NCc1ccccc1Sc1ccccc1CO`, the Potency entry in the assay on Tov112D and with astro was “inactive” each time. Further, the activity, negative = cell killing in assay [1] (setting [2]) is -12.4%; in assay [1] (setting [4]) it was -24%; in assay [1] (setting [3]) it was -18%. Also, the Potency in assay [1] (tumour line A) was 35.5 µM (active).

`C=C[C@H]1CN2CC[C@H]1C[C@H]2[C@H](O)c1ccnc2ccc(OC)cc12`: the Potency entry with Tov112D was “inactive”. For the same molecule, the activity, negative = cell killing is -17.2% and -20.5% in assay [1] (setting [2]); -25.6% and -17.6% in assay [1] (setting [3]). Besides, in assay [1] (tumour line A), the Potency was 11.2 µM (active) and 17.8 µM (active).

In the case of `CCCc1ncc(C[n+]2ccccc2C)c(N)n1`, the Potency result in the assay with Tov112D is “inactive”. For the same molecule, the activity, negative = cell killing is 11.7% in assay [1] (setting [9]), -1.46% in assay [1] (setting [6]), -1.64% in assay [1] (setting [7]) and -22.4% in assay [1] (setting [8]).

For the molecule `O=C(O)C(Cc1cc(I)c(O)c(I)c1)c1ccccc1` (configuration not stated), the Potency result in the assay on Tov112D is “inactive”. Further, the activity, negative = cell killing in assay [1] (setting [2]) was 4.75%; in assay [1] (setting [4]), -5.57%; in assay [1] (setting [5]), -25.7%; in assay [1] (setting [3]), -25.5%.

Take `CN1CCN(c2cc3c(cc2F)c(=O)c(C(=O)O)cn3-c2ccc(F)cc2)CC1`: the Potency result with Tov112D and in the assay on astro was “inactive” in each case. Moreover, the activity, negative = cell killing is -7.1% in assay [1] (setting [2]), -1.79% in assay [1] (setting [4]), -26.7% in assay [1] (setting [5]) and 5.61% in assay [1] (setting [3]).

Consider `CCC1NC(=O)c2cc(S(N)(=O)=O)c(Cl)cc2N1` (configuration not stated), for which the Potency result with Tov112D and in the assay on astro was “inactive” in each case. Further, the activity, negative = cell killing in assay [1] (setting [9]) is -6.38%; in assay [1] (setting [6]) it was -2.62%; in assay [1] (setting [7]), -14.7%; in assay [1] (setting [8]) it was -12.3%.

For `CCNC(=O)NCc1cccc(Cl)c1`, the Potency entry in the assay with Tov112D and in the assay with astro was “inactive” each time. Further, the activity, negative = cell killing was -11.2% in assay [1] (setting [2]), -6.28% in assay [1] (setting [4]), -30% in assay [1] (setting [5]) and -10.1% in assay [1] (setting [3]).
